Measured values: the supplement of paper PMC12645437, “Orthogonal IMiD-Degron Pairs Induce Selective Protein Degradation in Cells” (ACS Chemical Biology, 2025)
In all, about 8,300 sequences were measured (“log2 fold change of degron read counts, EGFP-low vs EGFP+ sorted cells (limma voom), compound-induced degradation”: median about -1.1, highest 2% from about 3.2 on). The list comes from a sample in which the highest values are over-represented; it also holds similar and randomly drawn sequences.

Target: T1, CRBN, Q96SW2
T1 chain: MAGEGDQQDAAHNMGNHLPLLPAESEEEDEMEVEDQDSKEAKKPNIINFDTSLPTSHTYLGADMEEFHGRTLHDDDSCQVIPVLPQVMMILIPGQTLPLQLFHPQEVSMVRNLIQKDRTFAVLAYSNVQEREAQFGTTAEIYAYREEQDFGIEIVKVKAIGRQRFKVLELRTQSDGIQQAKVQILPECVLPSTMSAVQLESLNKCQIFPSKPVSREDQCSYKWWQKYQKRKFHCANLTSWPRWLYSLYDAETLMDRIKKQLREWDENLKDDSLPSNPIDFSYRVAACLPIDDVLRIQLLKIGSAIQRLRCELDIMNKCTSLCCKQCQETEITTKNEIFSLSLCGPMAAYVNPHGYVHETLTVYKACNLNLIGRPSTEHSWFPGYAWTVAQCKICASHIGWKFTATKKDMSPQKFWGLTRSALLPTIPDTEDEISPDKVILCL
Assay: log2 fold change of degron read counts, EGFP-low vs EGFP+ sorted cells (limma voom), compound-induced degradation; higher = more compound-induced degradation of the degron-EGFP fusion; degrons are variants of IKZF1/3 zinc finger 2; compound dose not given here
Details: Jurkat, 18 h
Description: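 Pooled library of 8380 IKZF3 ZF2 degron mutants (positions 146-167 varied within the IKZF3 130-189 degron; only the varied core is printed, flanks not printed) fused to EGFP with IRES-mCherry, lentivirally expressed in Jurkat cells. mCherry+ cells were treated with one IMiD compound for 18 h (dose not stated) and FACS-sorted into EGFP-low and EGFP+ populations. Degron sequences were counted by NGS, and log2FC (EGFP-low vs EGFP+) was estimated by limma voom over 3 biological replicates.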

[1] = compound: compound 19 (5-tert-butyl-thalidomide)
[2] = compound: compound 22 (5-morpholino-thalidomide)
[3] = compound: compound 33 (diphenyl IMiD analogue)
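Note: pooled lentiviral library of zinc finger degron-EGFP fusions in mCherry-positive Jurkat cells, FACS-sorted after compound exposure, with degron abundance counted by next-generation sequencing.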

FICNQCGAGFTQKGNLLRHIKL [46F_47I_49N_50Q_52G_53A_54G_55F_67L_, Q9UKT9]
log2 fold change of degron read counts [1]: -2.57
log2 fold change of degron read counts [2]: -1.54
log2 fold change of degron read counts [3]: -0.787
log2 fold change of degron read counts (compound: thalidomide): -0.966

FYCPICGHNFTQKGNLLRHIKL [46F_47Y_49P_50I_52G_53H_54N_55F_67L_, Q9UKT9]
log2 fold change of degron read counts [1]: -1.61
log2 fold change of degron read counts [2]: -1.84
log2 fold change of degron read counts [3]: -0.993
log2 fold change of degron read counts (compound: thalidomide): -1.92

LVCPICGFPCTQKGNLLRHIKL [46L_47V_49P_50I_52G_53F_54P_55C_67L_, Q9UKT9]
log2 fold change of degron read counts [1]: 0.138
log2 fold change of degron read counts [2]: 1.61
log2 fold change of degron read counts [3]: 0.747
log2 fold change of degron read counts (compound: thalidomide): 1.9

LACPICGFSCTQKGNLLRHIKL [46L_47A_49P_50I_52G_53F_54S_55C_67L_, Q9UKT9]
log2 fold change of degron read counts [1]: 3.69
log2 fold change of degron read counts [2]: 3.18
log2 fold change of degron read counts [3]: 2.48
log2 fold change of degron read counts (compound: thalidomide): 2.94

LHCPICGFSCTQKGNLLRHIKL [46L_47H_49P_50I_52G_53F_54S_55C_67L_, Q9UKT9]
log2 fold change of degron read counts [1]: 3.33
log2 fold change of degron read counts [2]: 3.49
log2 fold change of degron read counts [3]: 2.83
log2 fold change of degron read counts (compound: thalidomide): 2.54

LGCPICGFECTQKGNLLRHIKL [46L_47G_49P_50I_52G_53F_54E_55C_67L_, Q9UKT9]
log2 fold change of degron read counts [1]: 1.95
log2 fold change of degron read counts [2]: 0.368
log2 fold change of degron read counts [3]: 0.47
log2 fold change of degron read counts (compound: thalidomide): 0.369

LLCPICGFSCTQKGNLLRHIKL [46L_47L_49P_50I_52G_53F_54S_55C_67L_, Q9UKT9]
log2 fold change of degron read counts [1]: 1.38
log2 fold change of degron read counts [2]: 0.88
log2 fold change of degron read counts [3]: 1.79
log2 fold change of degron read counts (compound: thalidomide): 2.5

LSCPICGFSCTQKGNLLRHIKL [46L_47S_49P_50I_52G_53F_54S_55C_67L_, Q9UKT9]
log2 fold change of degron read counts [1]: 3.04
log2 fold change of degron read counts [2]: 3.05
log2 fold change of degron read counts [3]: 2.54
log2 fold change of degron read counts (compound: thalidomide): 2.8

LECPICGFSCTQKGNLLRHIKL [46L_47E_49P_50I_52G_53F_54S_55C_67L_, Q9UKT9]
log2 fold change of degron read counts [1]: 1.9
log2 fold change of degron read counts [2]: 0.453
log2 fold change of degron read counts [3]: 2.42
log2 fold change of degron read counts (compound: thalidomide): 3.62

LMCPICGFSCTQKGNLLRHIKL [46L_47M_49P_50I_52G_53F_54S_55C_67L_, Q9UKT9]
log2 fold change of degron read counts [1]: 1.63
log2 fold change of degron read counts [2]: 2.78
log2 fold change of degron read counts [3]: 2.99
log2 fold change of degron read counts (compound: thalidomide): 2.69

LDCPICGFSCTQKGNLLRHIKL [46L_47D_49P_50I_52G_53F_54S_55C_67L_, Q9UKT9]
log2 fold change of degron read counts [1]: 1.61
log2 fold change of degron read counts [2]: 0.446
log2 fold change of degron read counts [3]: 1.19
log2 fold change of degron read counts (compound: thalidomide): 2.17

LICPICGFSCTQKGNLLRHIKL [46L_47I_49P_50I_52G_53F_54S_55C_67L_, Q9UKT9]
log2 fold change of degron read counts [1]: 0.996
log2 fold change of degron read counts [2]: 3.08
log2 fold change of degron read counts [3]: 2.1
log2 fold change of degron read counts (compound: thalidomide): 3.18

LKCPICGFSCTQKGNLLRHIKL [46L_47K_49P_50I_52G_53F_54S_55C_67L_, Q9UKT9]
log2 fold change of degron read counts [1]: 1.33
log2 fold change of degron read counts [2]: -0.186
log2 fold change of degron read counts [3]: -0.695
log2 fold change of degron read counts (compound: thalidomide): 1.64

LGCPICGFSCTQKGNLLRHIKL [46L_47G_49P_50I_52G_53F_54S_55C_67L_, Q9UKT9]
log2 fold change of degron read counts [1]: 3.62
log2 fold change of degron read counts [2]: 2.62
log2 fold change of degron read counts [3]: 2.12
log2 fold change of degron read counts (compound: thalidomide): 1.55
